Rows were chosen to be rich in hits. Some 9.2% of all compounds tested hit in one or more screens of this group.
ELG1 genotox = genotoxicity induction in ELG1-luciferase HEK293T cells; HEK293T ELG1-luciferase reporter, luminescence, 16 h; Potency, µM (titrated, usually from 46 µM), for inactives: at the highest dose activity change, positive = activation, most hits filed as activators; actives 1.3% (n = 330,000); note: % of control where 0% means no effect; nearly all actives have a fitted effect of over 60% in size
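After overnight (16 hr) compound treatment at 37 °C, ELG1-luciferase HEK293T cells were lysed with ONE-Glo; luminescence quantified 30 min later at room temperature.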
FLuc modulator = firefly luciferase modulation, counter-screen for miR-21 project; actives 6.9% (n = 360,000); P08659; purified FLuc, Km substrates, luminescence inhibition; Potency, µM (doses to about 57.5 µM), for the others: at the top dose activity change, negative = inhibition, most hits filed as inhibitors; AID 588342;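 note: plate controls were vehicle for no effect and reference inhibitor for full effect; nearly all actives have a fitted effect of over 55% in size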
Target sequence (P08659 whole entry, looked up): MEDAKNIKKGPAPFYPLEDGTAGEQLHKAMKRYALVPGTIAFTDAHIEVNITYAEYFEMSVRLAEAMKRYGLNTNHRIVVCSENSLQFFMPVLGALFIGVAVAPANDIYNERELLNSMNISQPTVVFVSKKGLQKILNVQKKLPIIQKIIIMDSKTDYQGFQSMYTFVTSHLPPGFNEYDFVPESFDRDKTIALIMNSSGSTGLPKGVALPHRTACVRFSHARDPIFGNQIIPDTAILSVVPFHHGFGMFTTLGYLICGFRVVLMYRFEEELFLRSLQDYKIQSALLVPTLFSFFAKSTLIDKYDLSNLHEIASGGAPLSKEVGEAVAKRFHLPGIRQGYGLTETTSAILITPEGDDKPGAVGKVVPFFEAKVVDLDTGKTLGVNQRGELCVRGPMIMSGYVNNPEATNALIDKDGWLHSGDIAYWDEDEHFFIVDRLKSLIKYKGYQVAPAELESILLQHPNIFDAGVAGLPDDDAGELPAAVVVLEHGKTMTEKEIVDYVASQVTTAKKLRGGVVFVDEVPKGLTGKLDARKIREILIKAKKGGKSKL
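Purified P. pyralis luciferase (10nM final) with 10uM D-luciferin and 10uM ATP (Km levels) in 50mM Tris acetate pH 7.5, 10mM Mg acetate, 0.01% Tween-20, 0.05% BSA; qHTS 6-point titration, ~60 µM downward; luminescence read.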
NPC1 promoter act = activates the NPC1 promoter; Huh7 NPC1 promoter luciferase reporter, 24 h; Potency, µM (doses to about 9.22 µM), without a hit: top-dose activation, usual class: activators; actives 2.4% (n = 320,000); note: % of control where 0% means no effect; nearly all actives have a fitted effect of over 60% in size
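Huh7 cells stably carrying NPC1 promoter–luciferase, plated in Opti-MEM with 10% FBS for 2 h, were exposed to compound in DMSO for 24 h at 37 °C; luciferase reagent was added for 10 min and luminescence read.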
SMN2 splice up = SMN2 splice variant enhancement. HEK293 SMN2-luciferase splicing reporter, luminescence, 30-36 h. Potency, µM (series often up to 46.1 µM), for inactives: at the highest dose activity change, positive = activation, actives largely listed as activators. actives 2.8% (n = 210,000). AID 1458; note: % of control where 0% means no effect; nearly all actives have a fitted effect of over 55% in size
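HEK293 cells carry an SMN2 […]–luciferase reporter in which exon 7 inclusion puts luciferase in frame. Cells were plated 10-12 h before compound addition, then incubated 30-36 h at 37C. ONE-Glo luminescence was read; sodium butyrate at 4.5 mM final served as control.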
Rab9 prom act = Rab9 promoter activation. AID 485297. Huh7 Rab9 promoter-luciferase reporter, luminescence, 24 h. Potency, µM (doses to about 9.22 µM), for inactives: top-dose activation, negative = inhibition, hits mostly activators. actives 2.8% (n = 320,000); note: % of control where 0% means no effect; nearly all actives have a fitted effect of over 60% in size
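Luciferase signal after 10 min detection reagent at ambient indicates Rab9 promoter upregulation; stably transfected Huh7 cells were treated 24 h with compound in DMSO at 37 °C, 5% CO2.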
ELG1 DNA repair = inhibitors of ELG1-dependent DNA repair in HEK293T cells. actives 2.3% (n = 330,000). AID 504467. Potency, µM (top dose mostly 46.1 µM), inactives show top-dose activity change, negative = inhibition, hits mostly inhibitors. HEK293T ELG1-luciferase reporter, luminescence, 16 h; DNA damage induced by 5-fluorouridine; note: % is set by controls: 0 for no effect and ±100 for the full control effect; nearly all actives have a fitted effect of over 55% in size
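HEK293T cells expressing luciferase-tagged ELG1 (2,000/well) received 5-Fluorouridine plus compound or DMSO for 16 hr at 37 °C. Luciferase was read by ONE-Glo luminescence after 30 min at room temperature.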
* hit, by the source's call. Calls come from the whole dose curve; as a rule, active = well fitted curve in the direction sought with a large enough effect; inconclusive = small, poorly fitted or top-dose-only effect, or another doubt; inactive = no such curve, though single readings can be large; an effect the other way counts as inactive or inconclusive. Potency is the fitted concentration of half-maximal effect.

`O=c1c2ccccc2nc2sc(Nc3ccc(F)cc3)nn12` gave ELG1 genotox 10.3µM*, FLuc modulator inconclusive, NPC1 promoter act 2µM*, Rab9 prom act inconclusive and ELG1 DNA repair inconclusive.
For N#C/C(=C(/O)c1cc2ccccc2o1)c1nc2ccccc2s1 the results were ELG1 genotox 2.5%, FLuc modulator 6.75µM*, NPC1 promoter act 3.16µM*, Rab9 prom act inconclusive and ELG1 DNA repair 18.2%.
Screening CCOc1ccc2c(c1)C(c1ccccc1)=NNC(c1ccccc1)=N2 returned ELG1 genotox -2.7%, FLuc modulator -4.4%, NPC1 promoter act 1.7%, SMN2 splice up -2.9%, Rab9 prom act -2.9% and ELG1 DNA repair 13µM*.
Screening CC(=O)NNc1nc(-c2ccc(NC(C)=O)cc2)cs1 returned ELG1 genotox -0.7%, FLuc modulator 1.0%, NPC1 promoter act 0.4%, SMN2 splice up 12.9%, Rab9 prom act -2.2% and ELG1 DNA repair 13.1%.
O=C(NCc1ccco1)c1nc2ccccc2s1 was read as ELG1 genotox inconclusive, FLuc modulator inconclusive, NPC1 promoter act 3.1%, SMN2 splice up inconclusive, Rab9 prom act 19.1% and ELG1 DNA repair inconclusive.
O=C(NCc1cccs1)c1cc(-c2ccc(O)cc2)on1 was read as ELG1 genotox inconclusive, FLuc modulator inconclusive, NPC1 promoter act inconclusive, Rab9 prom act 3.55µM* and ELG1 DNA repair inconclusive.
For CSc1ccccc1OCc1cc(C(=O)N2CCCC2c2nonc2C)no1 (stereo not given) the results were ELG1 genotox inconclusive, FLuc modulator 8.49µM*, NPC1 promoter act 2µM*, Rab9 prom act 2.24µM* and ELG1 DNA repair inconclusive.
`CC(C)(C)N1C(=O)c2ccc(C(=O)Nc3ccc(O)cc3)cc2C1=O` gave ELG1 genotox 13.2%, FLuc modulator 13.5µM*, NPC1 promoter act inconclusive, Rab9 prom act inconclusive and ELG1 DNA repair 10.8%.
`O=C(CCN1C(=O)C2CC=CCC2C1=O)Nc1cccc(Cl)c1` (stereo not given) gave ELG1 genotox 6.9%, FLuc modulator -1.2%, NPC1 promoter act -1.6%, Rab9 prom act -1.4% and ELG1 DNA repair 13.7%.
CC(C)(C)NS(=O)(=O)c1ccc(NC(=O)C2CCCCC2)cc1 was read as ELG1 genotox -0.9%, FLuc modulator 2.7%, NPC1 promoter act -9.1%, SMN2 splice up -7.6%, Rab9 prom act 3.7% and ELG1 DNA repair -14.6%.
For Cc1ccc(S(=O)(=O)NCC(=O)OCC(=O)Nc2cccc(S(=O)(=O)N3CCOCC3)c2)cc1 the results were ELG1 genotox 1.7% and ELG1 DNA repair 24.9%.
CC(=O)NCc1ccc(-c2nc3ccccc3s2)cc1 was read as ELG1 genotox inconclusive, FLuc modulator 3.01µM*, NPC1 promoter act 2.24µM*, SMN2 splice up 14.1µM*, Rab9 prom act 0.631µM* and ELG1 DNA repair inconclusive.
`CN(c1ccccc1)S(=O)(=O)c1ccc(Cl)c(C(=O)Nc2ccncc2)c1` gave ELG1 genotox -6.5%, NPC1 promoter act -8.1%, Rab9 prom act -7.5% and ELG1 DNA repair inconclusive.
Screening CC(Sc1ccccc1)C(=O)NN=C1CCCCCCC1 (stereo not given) returned ELG1 genotox 0.1%, FLuc modulator -0.2%, NPC1 promoter act -8.0%, Rab9 prom act -8.3% and ELG1 DNA repair 8.2%.
`COc1cccc(-c2nnc(NC(=O)c3ccco3)s2)c1` gave ELG1 genotox 16.4µM*, FLuc modulator 7.57µM*, NPC1 promoter act 2.24µM*, Rab9 prom act 2.24µM* and ELG1 DNA repair inconclusive.
`Cn1nccc1C(=O)Oc1cccc(/C=N/NC(=O)c2ccccc2O)c1` gave ELG1 genotox inconclusive, FLuc modulator 9.53µM*, NPC1 promoter act -1.0%, Rab9 prom act 8.9% and ELG1 DNA repair inconclusive.
For COc1ccc(C(=O)COC(=O)C(C(C)C)N2C(=O)C3C4C=CC(C4)C3C2=O)cc1 (stereo not given) the results were ELG1 genotox -2.9%, FLuc modulator 19µM*, NPC1 promoter act 1.1%, SMN2 splice up inconclusive, Rab9 prom act -2.0% and ELG1 DNA repair -12.3%.
Screening COCCNC(=O)C(c1ccc(Cl)cc1)N(CCOC)C(=O)CCC(=O)Nc1ccccn1 (stereo not given) returned ELG1 genotox 2.0%, FLuc modulator 0.4%, NPC1 promoter act -3.3%, Rab9 prom act -1.0% and ELG1 DNA repair -6.5%.
`COC(=O)C(Cc1c[nH]c2ccccc12)NC(=O)c1cncc(Br)c1` (stereo not given) gave ELG1 genotox -13.4%, FLuc modulator -3.3%, NPC1 promoter act 5.5%, Rab9 prom act -1.9% and ELG1 DNA repair -1.7%.
Screening O=c1c2ccccc2nc(SCc2nc3ccccc3s2)n1CCCO returned ELG1 genotox inconclusive, FLuc modulator 13.5µM*, NPC1 promoter act inconclusive, SMN2 splice up 14.1µM*, Rab9 prom act 2.82µM* and ELG1 DNA repair inconclusive.
Screening COc1ccc2nc3oc(C(=O)N4CCCCC4)cc3cc2c1 returned ELG1 genotox 14.6µM*, FLuc modulator 6.75µM*, NPC1 promoter act 3.16µM*, SMN2 splice up 14.1µM*, Rab9 prom act 2.82µM* and ELG1 DNA repair inconclusive.
Screening Cc1cc2cc(OCc3ccccc3)ccc2n1C returned ELG1 genotox inconclusive, FLuc modulator 5.36µM*, NPC1 promoter act 2µM*, Rab9 prom act 3.16µM* and ELG1 DNA repair inconclusive.
Screening CCc1ccccc1NC(=O)CN(C)C(=O)CSc1nnc(Nc2cccc(C)c2)s1 returned ELG1 genotox -0.6%, FLuc modulator 12µM*, NPC1 promoter act 1.0%, SMN2 splice up 9.3%, Rab9 prom act -1.3% and ELG1 DNA repair inconclusive.
Cc1ccsc1/C=N\NC(=O)c1cc(C(C)(C)C)[nH]n1 was read as ELG1 genotox inconclusive, FLuc modulator 12µM*, NPC1 promoter act 2.82µM*, SMN2 splice up 11.2µM*, Rab9 prom act 2.82µM* and ELG1 DNA repair inconclusive.
Screening O=C(CCCN1C(=O)S/C(=C\C=C\c2ccccc2)C1=O)Nc1ccc(O)cc1 returned ELG1 genotox inconclusive, FLuc modulator inconclusive, NPC1 promoter act inconclusive, Rab9 prom act 24.5% and ELG1 DNA repair inconclusive.
Screening NS(=O)(=O)c1ccc(CNC(=O)c2cc(-c3ccccn3)nc3ccc(Cl)cc23)cc1 returned ELG1 genotox inconclusive, FLuc modulator 2.5%, NPC1 promoter act -6.9%, Rab9 prom act -4.4% and ELG1 DNA repair inconclusive.
For O=C(c1ccc(F)c(S(=O)(=O)N2CCOCC2)c1)N1CCc2ccccc21 the results were ELG1 genotox -6.0%, FLuc modulator 2.7%, NPC1 promoter act 0.3%, Rab9 prom act 5.5% and ELG1 DNA repair 1.7%.
Cc1ccccc1Nc1nn2c(=O)c3ccccc3nc2s1 was read as ELG1 genotox inconclusive, FLuc modulator 2.69µM*, NPC1 promoter act 2.51µM*, SMN2 splice up 15.8µM*, Rab9 prom act inconclusive and ELG1 DNA repair inconclusive.
`O=C(C1CCN(c2ccc(N3CCOCC3)nn2)CC1)N1CCN(c2ccc(F)cc2)CC1` gave ELG1 genotox -4.1%, FLuc modulator 2.9%, NPC1 promoter act -1.1%, SMN2 splice up -34.8%, Rab9 prom act -3.4% and ELG1 DNA repair 16.4µM*.

From PubChem BioAssay
